In PubChem BioAssay:

test: modulators of HCV replicon luciferase signal, primary screen, HCV replication inhibitor project, Huh7 cells, luciferase reporter (AID 1109); conditions: 48 h, higher = more signal;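 further: huh7 hepatoma cells harbouring a luciferase neomycin HCV replicon reporter; luciferase luminescence as measure of HCV replicon replication; test concentration not given here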

Row | Compound | z-score
1 | C=CCC(OC(C)=O)[C@@H]1[C@@H](N(Cc2cc3ccccc3o2)C(=O)c2ccc(C)cc2)c2cc(OCCCO)ccc2N1C(=O)Cc1ccc2ccccc2c1 (some centres not stated) | -0.185
2 | COC(=O)[C@H](Cc1ccccc1)N1CC(/C=C/C2CC2)=C[C@@H]1[C@@H](O)Cc1ccccc1 | -1.33
3 | C=C1C2CC3C(=C4C(CO[C@@H]4[C@H]4CCCN4S(=O)(=O)c4ccccc4[N+](=O)[O-])C4C(=O)N(C)C(=O)C34)CC2C(=O)N1C (some centres not stated) | -0.979
4 | [N-]=[N+]=Nc1ccccc1C[C@]1(C(=O)NCc2ccccc2)N=C(c2ccc(OCCCO)cc2)O[C@H]1c1ccccc1 | -1.58
5 | COc1ccccc1CN1C(=O)c2ccccc2[C@](Cc2ccccc2I)(C(=O)NC(C)C)[C@@H]1c1ccc(CO)cc1 | -2.22
6 | O=C1NC(=O)C2C1C=CC(C(O)c1ccc3c(c1)OCO3)N2Nc1ccccn1 (configuration not stated) | 0.0264
7 | [N-]=[N+]=NCc1ccccc1C[C@@]1(C(N)=O)N=C(c2ccc(OCCCO)cc2)O[C@@H]1c1ccccc1CN=[N+]=[N-] | -1.55
8 | COCCCNC(=O)[C@]1(Cc2ccccc2CN=[N+]=[N-])N=C(c2ccc(OCCCO)cc2)O[C@@H]1c1ccccc1 | -3.18
9 | COCCOC(=O)N1C(=O)[C@@]2(c3cc(C#CC4(O)CCCCCC4)ccc31)[C@H](C(=O)N1CCCCCCC1)[C@H]1C(=O)O[C@H](c3ccccc3)[C@H](c3ccccc3)N1[C@@H]2c1ccc(OCCO)cc1 | -1.74
10 | CN(C)CCCCNC(=O)[C@H]1C[C@H]2C(=O)N3CCC[C@H]3C(=O)N2[C@H]1c1ccc(O)cc1 | 0.939
11 | O=C1O[C@H](c2ccccc2)[C@H](c2ccccc2)N2[C@H]1[C@@H](C(=O)O)[C@]1(C(=O)Nc3ccccc31)[C@H]2c1ccc(O)cc1 | -0.361
12 | C=CC[C@@]1(C(=O)O)N=C(c2ccc(OCCCO)cc2)O[C@@H]1c1ccccc1 | 0.0165
13 | CN1C(=O)C2C(C1=O)C1C=C(c3ccc(CO)cc3)C2C(c2cccs2)N1Cc1cccc(OC(F)(F)F)c1 (configuration not stated) | -1.3
14 | COc1cc(CO)cc(I)c1O[C@H]1C=C(C(=O)NCCO)C[C@@H](N(CC2CCCCC2)C(=O)c2ccc(C(F)(F)F)cc2)[C@@H]1O | -1.54
15 | C=C(/C=C/CNS(=O)(=O)c1ccc(C)cc1)[C@H](O)[C@H]1CCCN1S(=O)(=O)c1ccccc1[N+](=O)[O-] | -2.48
16 | C=CCN1C(=O)[C@@]2(O[C@@H](CCO)[C@H]([Si](C)(C)c3ccc(OC)cc3)[C@H]2C)c2cc(N3C(=O)c4ccccc4Oc4ccccc43)ccc21 | -5.16
17 | COCCOC(=O)N1C(=O)[C@@]2(c3cc(C#CCNC(N)=O)ccc31)[C@H](C(=O)N1CCCCCCC1)[C@H]1C(=O)O[C@H](c3ccccc3)[C@H](c3ccccc3)N1[C@@H]2c1ccc(O)cc1 | -1.07
18 | Cc1ccc(S[C@]2(C(=O)NCc3ccccc3)CC(=O)N(C(C)C)[C@@H]2c2ccc(CO)cc2I)cc1 | -1.52
19 | CCOC(=O)C1=CC[C@@H](c2ccc([N+](=O)[O-])cc2)N(S(=O)(=O)c2ccc(C)cc2)[C@H]1c1ccccc1 | -1.55
20 | COc1ccc([Si](C)(C)[C@H]2[C@H](CCn3cc([C@H](O)c4ccccc4)nn3)O[C@@]3(C(=O)N(Cc4ccc(N5CCC5=O)cc4)c4ccccc43)[C@@H]2C)cc1 | -0.917
21 | COc1cc2c(cc1OC)CN(C(=O)[C@H]1[C@@H]3C(=O)O[C@@H](c4ccccc4)[C@@H](c4ccccc4)N3[C@@H](c3ccc(OCCO)cc3)[C@]13C(=O)Nc1ccc(C#CCCO)cc13)CC2 | -0.563
22 | COc1ccc(NN2C(C(O)c3ccco3)C=CC3C(=O)N(C4CCCCC4)C(=O)C32)cc1 (configuration not stated) | 0.224
23 | NC(=O)N1C(=O)C2C(C1=O)C1C=C(c3ccc(CO)cc3)C2C(C2CC2)N1Cc1sc2ccccc2c1Cl (configuration not stated) | -1.39
24 | CON(C)C(=O)C=C1C[C@@H](c2cccc(Cl)c2)O[C@@H](c2cccc(Cl)c2)O1 | -3.11
25 | O=C1O[C@@H](c2ccccc2)[C@@H](c2ccccc2)N2[C@@H](c3ccccc3OCCO)[C@]3(C(=O)Nc4ccccc43)[C@@H](C(=O)NC[C@H](O)c3ccccc3)[C@H]12 | -3.3
26 | C=C(/C(=C/C[C@@H](OC(=O)c1ccncc1)c1ccc(OCCO)cc1)c1cc(C(=O)OC)ccc1OC)C(C)C | -1.88
27 | COCCOC(=O)N1C(=O)[C@@]2(c3cc(C#Cc4ccc(OC)cc4)ccc31)[C@H](C(=O)NC[C@H](O)c1ccccc1)[C@H]1C(=O)O[C@H](c3ccccc3)[C@H](c3ccccc3)N1[C@@H]2c1ccc(O)cc1 | -1.45
